According to the supplement of paper PMC8975748:
Counter-ions that a name gives are not always drawn.

Test system: Saccharomyces cerevisiae BY4741 SeMeCo community
Test: z-score of subpopulation abundance vs DMSO median, subpopulation auxotrophic for M; higher = larger share of this subpopulation than in DMSO controls
Conditions: 10 µM; 24 h; SM minimal medium; subpopulation (auxotrophy): M
Protocol: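 Fluorescent four-plasmid SeMeCo (self-establishing metabolically cooperating S. cerevisiae BY4741 community; plasmids pH-mRuby2, pL-mWasabi, pU-eCFP, pM-TagRFP657) was grown 24 h in minimal SM medium with each Selleck FDA-approved drug at 10 µM in 384-well plates. Cells were fixed and imaged by high-content confocal microscopy. For each auxotrophic subpopulation (and the prototroph), a z-score gives the deviation from the DMSO vehicle-control population median.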

| SMILES | z-score of subpopulation abundance |
| --- | --- |
| CC1=Nc2ccc(Cl)cc2S(=O)(=O)N1 [Diazoxide] | -0.76 |
| COC(=O)C1=C(C)NC(C)=C(C(=O)OC(C)(C)CN(C)CCC(c2ccccc2)c2ccccc2)C1c1cccc([N+](=O)[O-])c1 (stereo not given) [Lercanidipine hydrochloride] | 0.32 |
| COC(=O)C1=C(C)NC(C)=C(C(=O)OCCN2CCN(C(c3ccccc3)c3ccccc3)CC2)C1c1cccc([N+](=O)[O-])c1 (stereo not given) [Manidipine 2HCl] | 2.89 |
| CO[C@@H]1[C@H](OC(=O)/C=C/C=C/C=C/C=C/C(=O)O)CC[C@]2(CO2)[C@H]1[C@@]1(C)O[C@@H]1CC=C(C)C [Fumagillin] | -0.12 |
| CCOc1ccc(NC(C)=O)cc1 [Phenacetin] | 0.1 |
| CC(C[N+](C)(C)C)OC(N)=O (stereo not given) [Bethanechol chloride] | -0.79 |
| O=C1c2cccc3c2[C@H](CCC3)CN1[C@@H]1CN2CCC1CC2 [Palonosetron] | -0.21 |
| CN(C)CCCN1c2ccccc2Sc2ccccc21 [Promazine hydrochloride] | 0.15 |
| O=C(O)C1=C(CSc2nnnn2CS(=O)(=O)O)CS[C@@H]2[C@H](NC(=O)[C@H](O)c3ccccc3)C(=O)N12 [Cefonicid sodium] | -0.38 |
| CCC[C@@H]1C[C@@H](C(=O)N[C@@H]([C@H]2O[C@H](SC)[C@H](O)[C@@H](O)[C@H]2O)[C@H](C)Cl)N(C)C1 [Clindamycin HCl] | 0.72 |
| CCN1CCN(C(=O)N[C@@H](C(=O)N[C@@H]2C(=O)N3[C@@H]2SC(C)(C)[C@@H]3C(=O)O)c2ccccc2)C(=O)C1=O [Piperacillin Sodium] | 0.21 |
| CN[C@@H]1[C@@H](O[C@H]2O[C@H](CO)[C@@H](N)[C@H](O)[C@H]2O)OC2C[C@@H](N)[C@@H](O[C@H]3[C@H](O)[C@@H](O)[C@H](N)C[C@@H]3N)OC2[C@@H]1O (stereo not given in full) [Apramycin Sulfate] | -0.24 |
| Cc1cc(C)nc(O)n1.O=C(Nc1ccc([N+](=O)[O-])cc1)Nc1ccc([N+](=O)[O-])cc1 [Nicarbazin] | -0.21 |
| C[C@@H](O)[C@H]1C(=O)N2C(C(=O)O)=C([C@H]3CCCO3)S[C@H]12 [Faropenem Sodium] | 0.61 |
| CC(c1cc2ccccc2s1)N(O)C(N)=O (stereo not given) [Zileuton] | 0.27 |
| O=C(O)CCNC(=O)c1ccccc1 [Betamipron] | 0.51 |
| COc1cc2c(cc1OC)-c1cc3ccc(OC)c(OC)c3c[n+]1CC2 [Palmatine] | -0.17 |
| CCn1cc(C(=O)O)c(=O)c2cc(F)c(N3CCN(C)CC3)cc21 [Pefloxacin Mesylate Dihydrate] | 1.25 |
| CN(C)CCC=C1c2ccccc2CCc2ccccc21 [Amitriptyline HCl] | 0.09 |
| N[C@@H](CCC(=O)O)C(=O)O [(S)-Glutamic acid] | -0.4 |

| SMILES | z-score of subpopulation abundance |
| --- | --- |
| CNCC[C@@H](Oc1ccccc1C)c1ccccc1 [Atomoxetine HCl] | 0.21 |
| COC(=O)C1=C(C)NC(C)=C(C(=O)OCCN2CCN(C(c3ccccc3)c3ccccc3)CC2)C1c1cccc([N+](=O)[O-])c1 (stereo not given) [Manidipine] | 1.78 |
| CC1(C)S[C@@H]2[C@H](NC(=O)[C@H](N)c3ccc(O)cc3)C(=O)N2[C@H]1C(=O)O [Amoxicillin trihydrate] | 0.05 |
| Cc1cnc(NC(=O)C2=C(O)c3ccccc3S(=O)(=O)N2C)s1 [Meloxicam] | -0.52 |
| Nc1ccc2cc3ccc(N)cc3nc2c1 [Proflavine Hemisulfate] | 6.69 |
| COc1ccc2cc([C@H](C)C(=O)O)ccc2c1 [Naproxen] | -1.11 |
| Cc1ccc(-c2ncc(Cl)cc2-c2ccc(S(C)(=O)=O)cc2)cn1 [Etoricoxib] | 0.51 |
| CC1(C)S[C@@H]2[C@H](NC(=O)Cc3ccccc3)C(=O)N2[C@H]1C(=O)O [Benzylpenicillin potassium] | -0.08 |
| CCCNC(C)C(=O)Nc1ccccc1C (stereo not given) [Prilocaine] | -0.72 |
| CC[C@@H]1/C=C(\C)C[C@H](C)C[C@H](OC)[C@H]2O[C@@](O)(C(=O)C(=O)N3CCCC[C@H]3C(=O)O[C@H](/C(C)=C/[C@@H]3CC[C@@H](O)[C@H](OC)C3)[C@H](C)[C@@H](O)CC1=O)[C@H](C)C[C@@H]2OC [Ascomycin (FK520)] | 1.34 |
| Cn1c(=O)c2c(ncn2CC2OCCO2)n(C)c1=O [Doxofylline] | -0.41 |
| N#CC(c1ccc(Cl)cc1)c1c(Cl)cc(-n2ncc(=O)[nH]c2=O)cc1Cl (stereo not given) [Diclazuril] | 0.92 |
| OC(CCN1CCCCC1)(c1ccccc1)C1CCCCC1 (stereo not given) [Trihexyphenidyl hydrochloride] | 0.49 |
| C1N2CN3CN1CN(C2)C3 [Methenamine] | 0.26 |
| CCCCCCCCN=c1ccn(CCCCCCCCCCn2ccc(=NCCCCCCCC)cc2)cc1 [Octenidine Dihydrochloride] | -8.04 |
| CN1CCc2cc3c(cc2C(=O)Cc2ccc4c(c2C1)OCO4)OCO3 [Protopine] | -0.25 |
| CCCCCCCCc1ccc(CCC(N)(CO)CO)cc1 [Fingolimod] | -1.67 |
| O=C(O)CCCCCCCC(=O)O [Azelaic acid] | 0.44 |
| O=C1c2c(O)ccc(O)c2C(=O)c2c(NCCNCCO)ccc(NCCNCCO)c21 [Mitoxantrone 2HCl] | -14 |
| CCOC(=O)C1=C(COCCN)NC(C)=C(C(=O)OC)C1c1ccccc1Cl (stereo not given) [Amlodipine] | 3.04 |
